Screens deposited in PubChem BioAssay by National Center for Advancing Translational Sciences (NCATS).
Most compounds without a hit are left out; they make up all but 10% or so of the library.
CtBP-E1A inh – qHTS Assay for Inhibitors of the CtBP/E1A Interaction; CtBP / adenovirus E1A interaction (AlphaScreen); AlphaScreen GST-E1A/His-CtBP binding, 1536-well; hits give low values; activity change, % (no concentration beside the values); 340,000 tested, 0.49% active; AID 651724, 2012; in the data active means activity change below about -65%; inconclusive means mostly about -30% to -63%
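AlphaScreen with 125 nM GST-E1A and 125 nM His-CtBP (5X stocks) in Tris pH 8.0, 300 mM NaCl, BSA, Tween 20, TCEP. Compounds preincubated 2 h at 37 deg C, then glutathione donor/nickel acceptor beads added for 1 h at 37 deg C in dark.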
HP1b binding inh – HTS for Inhibitors of HP1-beta Chromodomain Interactions with Methylated Histone Tails; Chromobox protein homolog 1 (Homo sapiens), P83916; AlphaScreen HP1-beta / biotin-H3K9me3 peptide binding; Potency, µM (titrated, usually from 114 µM), hits mostly inhibitors; 390,000 tested, 0.56% active; further: nearly all actives have a fitted effect of over 70% in size
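HP1-beta protein (50 nM final) preincubated 30 min at room temperature with biotinylated H3(1-18)K9me3 peptide (50 nM) in PBS pH 7.4, 0.01% Tween-20, then compound added for 30 min. AlphaScreen streptavidin donor/nickel chelate acceptor beads (10 ug/mL final), 30 min dark, luminescence read.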
BAZ2B inh – qHTS Assay for Inhibitors of BAZ2B; Bromodomain adjacent to zinc finger domain protein 2B (Homo sapiens), Q9UIF8; AlphaScreen BAZ2B-H3K14Ac peptide displacement; Potency, µM (highest dose often 114 µM), hits mostly inhibitors; 360,000 tested, 4.4% active; AID 504333, 2011; further: nearly all actives have a fitted effect of over 60% in size
Target sequence (Q9UIF8 whole entry, looked up, the tested form may be a part): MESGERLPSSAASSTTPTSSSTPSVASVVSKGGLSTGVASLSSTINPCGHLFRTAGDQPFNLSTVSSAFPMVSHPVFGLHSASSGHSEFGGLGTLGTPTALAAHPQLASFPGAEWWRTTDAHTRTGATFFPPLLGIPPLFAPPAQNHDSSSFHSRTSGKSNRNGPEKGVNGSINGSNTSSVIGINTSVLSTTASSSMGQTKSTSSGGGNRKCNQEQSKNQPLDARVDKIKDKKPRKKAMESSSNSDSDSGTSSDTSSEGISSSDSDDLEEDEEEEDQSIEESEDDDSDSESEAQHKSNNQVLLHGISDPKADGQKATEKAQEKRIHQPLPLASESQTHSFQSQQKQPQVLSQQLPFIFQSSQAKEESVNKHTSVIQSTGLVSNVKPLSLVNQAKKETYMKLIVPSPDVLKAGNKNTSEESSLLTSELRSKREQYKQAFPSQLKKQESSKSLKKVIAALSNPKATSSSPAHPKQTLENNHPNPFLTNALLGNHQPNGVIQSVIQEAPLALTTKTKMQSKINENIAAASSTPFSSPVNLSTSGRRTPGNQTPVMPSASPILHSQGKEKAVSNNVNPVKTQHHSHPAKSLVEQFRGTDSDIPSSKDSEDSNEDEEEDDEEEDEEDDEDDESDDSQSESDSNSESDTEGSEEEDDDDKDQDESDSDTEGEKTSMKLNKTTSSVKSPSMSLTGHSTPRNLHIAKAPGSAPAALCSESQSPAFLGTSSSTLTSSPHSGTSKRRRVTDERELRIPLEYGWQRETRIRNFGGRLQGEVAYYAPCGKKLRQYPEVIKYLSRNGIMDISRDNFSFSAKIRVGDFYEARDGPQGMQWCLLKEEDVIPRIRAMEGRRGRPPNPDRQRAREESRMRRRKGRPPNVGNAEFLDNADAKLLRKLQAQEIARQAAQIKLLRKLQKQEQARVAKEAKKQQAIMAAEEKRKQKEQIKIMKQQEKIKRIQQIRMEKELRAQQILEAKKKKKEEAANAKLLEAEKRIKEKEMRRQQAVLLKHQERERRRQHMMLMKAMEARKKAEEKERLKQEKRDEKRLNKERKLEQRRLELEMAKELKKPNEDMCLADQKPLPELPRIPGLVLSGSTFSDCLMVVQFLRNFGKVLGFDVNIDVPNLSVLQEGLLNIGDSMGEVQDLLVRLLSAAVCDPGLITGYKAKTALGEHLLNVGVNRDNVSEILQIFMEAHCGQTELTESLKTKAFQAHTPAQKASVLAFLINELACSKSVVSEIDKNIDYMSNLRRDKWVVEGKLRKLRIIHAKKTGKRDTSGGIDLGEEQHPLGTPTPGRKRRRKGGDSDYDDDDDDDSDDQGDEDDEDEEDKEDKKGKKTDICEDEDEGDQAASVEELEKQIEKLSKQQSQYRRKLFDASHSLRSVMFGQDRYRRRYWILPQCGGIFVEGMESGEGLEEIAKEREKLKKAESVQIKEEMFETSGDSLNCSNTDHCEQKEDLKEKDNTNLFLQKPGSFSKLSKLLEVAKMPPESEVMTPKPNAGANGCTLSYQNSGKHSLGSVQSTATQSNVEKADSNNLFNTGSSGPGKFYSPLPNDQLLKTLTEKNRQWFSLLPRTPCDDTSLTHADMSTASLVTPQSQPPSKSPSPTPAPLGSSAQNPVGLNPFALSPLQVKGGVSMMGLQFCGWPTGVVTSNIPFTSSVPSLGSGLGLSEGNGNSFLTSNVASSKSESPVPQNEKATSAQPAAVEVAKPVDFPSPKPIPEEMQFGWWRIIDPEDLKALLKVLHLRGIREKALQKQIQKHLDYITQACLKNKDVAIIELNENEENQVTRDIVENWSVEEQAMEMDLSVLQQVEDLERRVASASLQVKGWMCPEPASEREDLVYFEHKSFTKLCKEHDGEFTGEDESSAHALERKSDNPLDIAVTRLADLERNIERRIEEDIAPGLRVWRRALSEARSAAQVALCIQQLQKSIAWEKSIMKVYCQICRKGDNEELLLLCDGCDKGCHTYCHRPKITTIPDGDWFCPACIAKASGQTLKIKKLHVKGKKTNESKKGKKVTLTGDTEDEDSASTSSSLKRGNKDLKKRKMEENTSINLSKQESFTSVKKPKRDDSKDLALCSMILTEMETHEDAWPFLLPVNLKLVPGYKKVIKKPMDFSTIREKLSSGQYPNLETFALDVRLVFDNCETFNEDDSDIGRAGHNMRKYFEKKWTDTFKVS
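Inhibition is scored as reduced AlphaScreen emission. The BAZ2B/b-H3(5-23)K14Ac complex (50 nM each) in PBS pH 7.4, 0.01% Tween-20 meets compound (up to 110 uM) for 30 min at RT before bead addition.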
JMJD2A Tudor inh – qHTS Assay for Inhibitors of JMJD2A-Tudor Domain. AlphaScreen JMJD2A-Tudor / H3K4me3 peptide binding. 390,000 tested, 4.4% active. Potency, µM (titrated, usually from 114 µM), actives largely listed as inhibitors; further: nearly all actives have a fitted effect of over 50% in size
G9a block – qHTS Assay for Inhibitors of Histone Lysine Methyltransferase G9a | Histone-lysine N-methyltransferase EHMT2 (Homo sapiens), Q96KQ7 | Potency, µM (doses to about 102 µM), most hits filed as inhibitors | 350,000 tested, 8.8% active | G9a H3K9 monomethylation, AlphaScreen, 2 h; further: nearly all actives have a fitted effect of over 75% in size
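Using a bead-based AlphaScreen, monomethylated H3K9 product from 2 h room-temperature reactions (G9a 20 nM, peptide 500 nM, SAM 20 uM) was detected with 0.5 ug/mL rabbit anti-H3K9me1 antibody.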
Six1-Eya2 inh – qHTS Assay for Inhibitors of the Six1/Eya2 Interaction; Homeobox protein SIX1 (Homo sapiens) + Protein phosphatase EYA2 (Homo sapiens), …; AlphaScreen GST-Six1/His-Eya2 binding, biochemical; hits give low values; activity change, % (no concentration beside the values); 360,000 tested, 0.56% active; AID 651725, 2012; in the data active means activity change below about -65%; inconclusive means mostly about -30% to -63%
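Compounds are tested against tagged Six1 and Eya2 proteins bridged by glutathione donor and nickel acceptor beads; after a one-hour incubation at 37 °C without light, AlphaScreen emission is recorded.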
Each line names hits and unclear results; the compound was inactive in the other large screens. Unless noted, the call rests on the fitted dose curve; in most records, active means well fitted inhibition curve with a large enough effect; inconclusive means small, poorly fitted or top-dose-only effect; inactive means no such curve, though single readings can be large or run the other way.

CSC1=NS(=O)(=O)c2c(C)nn(C)c2S1	HP1b binding inh 13µM, BAZ2B inh 50µM, JMJD2A Tudor inh 4.5µM, G9a block 1.1µM
O=C1CNC(=S)N1CCCn1ccnc1	none
O=S1(=O)N=C(Oc2ccccc2F)c2ccccc21	JMJD2A Tudor inh 79µM (no result: CtBP-E1A inh, HP1b binding inh, BAZ2B inh, G9a block, Six1-Eya2 inh)
N#CC(=C(/N)Sc1ccccc1N)/C(C#N)=C(\N)Sc1ccccc1N	G9a block 13µM (no result: CtBP-E1A inh, HP1b binding inh, BAZ2B inh, JMJD2A Tudor inh, Six1-Eya2 inh)
CC1(C)CC(=O)C2=C(C1)N(c1cccnc1)C(N)=C(C#N)C2c1cccs1 (stereo not given)	none
CCCn1c(SCc2nc(-c3cc(OC)ccc3OC)no2)nnc1-c1ccc(Cl)cc1	none (no result: CtBP-E1A inh, Six1-Eya2 inh)
COC(=O)c1cc2c(C)c(C)c3ccccn3c-2c1C(=O)OC	CtBP-E1A inh inconclusive, Six1-Eya2 inh inconclusive
CCOC(=O)C1=C(C)N(c2ccc(C)cc2)C(=O)/C1=C\c1cccs1	HP1b binding inh inconclusive, BAZ2B inh 10µM, JMJD2A Tudor inh 13µM (no result: G9a block)
Oc1ccc(/C=N/n2c(COc3ccccc3)n[nH]c2=S)c(O)c1	G9a block 1.8µM
O=C(CNC(=O)c1ccccc1C(=O)O)c1ccccc1	G9a block 20µM
CCOC(=O)c1ccc(NC(=O)Cn2ncc3c(C)n(Cc4ccccc4F)c(C)c3c2=O)cc1	none (no result: CtBP-E1A inh, Six1-Eya2 inh)
CCOC(=O)C1=C(C)NC(C)=C(C(=O)OCC)C1c1cn(-c2ccccc2)nc1-c1ccco1	none
CC(C)(C)N(CC(=O)NC1CCCCC1)C(=O)CS(=O)CC(=O)Nc1ccc(F)cc1 (stereo not given)	none
Cc1ccc(/C=C/C(=O)OCC(=O)N(CC(C)C)c2c(N)n(Cc3ccccc3)c(=O)[nH]c2=O)o1	none
O=S(=O)(Nc1ccc(O)c2ccccc12)c1cccs1	HP1b binding inh 45µM, JMJD2A Tudor inh 13µM, G9a block 7.1µM
O=C(CCS(=O)(=O)c1ccc(Cl)cc1)Nc1ccccc1Br	none
[O-][n+]1c2ccccc2[n+]([O-])c2cc(O)ccc21	HP1b binding inh 45µM, BAZ2B inh 40µM, JMJD2A Tudor inh 79µM, G9a block 1.4µM, Six1-Eya2 inh inconclusive
O=C(NNC(=S)NC(=O)c1cccc([N+](=O)[O-])c1)c1ccc(Br)cc1	G9a block 44.7µM
COC(=O)[C@H]1CC=C[C@H]2CCN(Cc3ccc(Cl)c(Cl)c3)C(=O)[C@@H]12	none (no result: CtBP-E1A inh, HP1b binding inh, BAZ2B inh, JMJD2A Tudor inh, Six1-Eya2 inh)
CCOc1ccccc1NC(=O)CSc1nnc2ccc(-c3ccncc3)nn12	none
COc1ccc(C(=O)/C(C#N)=N/Nc2cccc([N+](=O)[O-])c2)cc1	HP1b binding inh inconclusive, BAZ2B inh 40µM, JMJD2A Tudor inh inconclusive, G9a block inconclusive (no result: CtBP-E1A inh)
Cc1ccc(-n2ncc3c(NCc4ccco4)ncnc32)c(C)c1	BAZ2B inh inconclusive, G9a block 50µM
O=C(/C=C/c1cccs1)Nc1scc(-c2ccccc2)c1C(=O)O	HP1b binding inh inconclusive, JMJD2A Tudor inh 7.08µM, G9a block 31.6µM (no result: BAZ2B inh)
CCCC(=O)Nc1ccc(C(=O)NNC(=O)c2ccccc2Br)cc1	G9a block 22.4µM
CCN1CCN(C(=O)c2ccc(N3CC4CC(C3)c3cccc(=O)n3C4)c([N+](=O)[O-])c2)CC1 (stereo not given)	G9a block 56.2µM
COc1ccc(-c2c/c(=N\c3nc(-c4ccccc4)c(C)s3)c3ccccc3o2)cc1O	HP1b binding inh inconclusive, BAZ2B inh 50µM, JMJD2A Tudor inh inconclusive, G9a block inconclusive, Six1-Eya2 inh inconclusive
CCN(CC(=O)Nc1ccc(NC(C)=O)cc1)C(=O)c1cc(S(=O)(=O)N2CCCCCC2)ccc1OC	JMJD2A Tudor inh inconclusive
Cc1ccc(Nc2nc(N)c([N+](=O)[O-])c(NCc3ccccc3)n2)cc1	none
OCCC1CN(Cc2ccc(Oc3ncccn3)cc2)CCN1C1CCCCC1 (stereo not given)	none (no result: CtBP-E1A inh)
CCC(C)Nc1nc(N)c([N+](=O)[O-])c(Nc2cc(OC)ccc2OC)n1 (stereo not given)	CtBP-E1A inh inconclusive, HP1b binding inh inconclusive, BAZ2B inh 18µM, JMJD2A Tudor inh 40µM, G9a block inconclusive, Six1-Eya2 inh inconclusive
CN(C(=O)C1CCCO1)c1nnc(-c2cnccn2)s1 (stereo not given)	none
CCC(=O)N(Cc1cc(=O)[nH]c2ccccc12)c1ccccc1	JMJD2A Tudor inh inconclusive (no result: G9a block)
O=C(Cc1ccc(-c2ccccc2)cc1)NCCS(=O)(=O)N1CCN(c2ccccc2)CC1	none (no result: CtBP-E1A inh, Six1-Eya2 inh)
Cc1cc(NC(=O)CSc2ccc3nnc(-c4cccc(F)c4)n3n2)no1	G9a block 22µM
CCc1ccc(CN(Cc2cccnc2)C(=O)/C=C/c2ccc(OC)cc2)cc1	G9a block 50µM
CCOC(=O)c1sc(N2C(=O)C(O)=C(C(=O)c3ccco3)C2c2cccc([N+](=O)[O-])c2)nc1C (stereo not given)	BAZ2B inh inconclusive, JMJD2A Tudor inh inconclusive, G9a block 45µM
C=CCOc1ccc(CNn2c(C)n[nH]c2=S)cc1OC	JMJD2A Tudor inh 20µM (no result: G9a block)
Cc1ccc(C2NNC(=O)C2NC(=O)c2ccccc2)cc1 (stereo not given)	JMJD2A Tudor inh inconclusive, G9a block 2.2µM
Cc1ccc(CNCc2c(C(=O)O)n(Cc3ccc(C)cc3)c3cc(C)ccc23)cc1	JMJD2A Tudor inh inconclusive, G9a block inconclusive (no result: CtBP-E1A inh, Six1-Eya2 inh)
COc1ccc(N2Nc3n[nH]c(N)c3N2)cc1	JMJD2A Tudor inh inconclusive, G9a block 7.9µM
Cc1c(NC(=O)C(=O)/C=C(\O)c2ccc(Br)cc2)c(=O)n(-c2ccccc2)n1C	BAZ2B inh inconclusive, JMJD2A Tudor inh 25µM, G9a block inconclusive
CCOC(=O)C1=C(C)N(c2ccccc2)C(=O)/C1=C\c1ccco1	JMJD2A Tudor inh inconclusive, G9a block 40µM
CNC(=S)Nc1ccc(C)c(NC(=S)NC)c1	HP1b binding inh inconclusive, G9a block 28µM
C=CC(=O)NC(NC(=O)C=C)c1ccccc1F	none
COc1cc(Br)cc(CN2CCN(C/C=C/c3ccccc3)CC2)c1O	BAZ2B inh 39.8µM, JMJD2A Tudor inh inconclusive, G9a block 39.8µM
CCCN1CCC(=NNC(=O)c2ccc(Br)o2)CC1	none
C=CCOC(=O)C1=C(C)N=c2s/c(=C3\C(=O)N(CC(=O)O)c4ccccc43)c(=O)n2C1c1ccc(OC)cc1 (stereo not given)	BAZ2B inh inconclusive, JMJD2A Tudor inh inconclusive, G9a block 8.91µM
CC(NC(=O)C1CCN(S(=O)(=O)c2ccc3nc4c(c(C(=O)O)c3c2)CCCC4)CC1)c1ccccc1 (stereo not given)	G9a block 40µM
O=C(NC(=S)N1CCCC1)c1cccc([N+](=O)[O-])c1	G9a block 79.4µM
COc1ccc(-c2[nH]c3ccccc3c2SCCN)cc1	BAZ2B inh inconclusive
COc1cc(OC)cc(C(=O)N2CCN(C3CCCCC3)CC2)c1	HP1b binding inh inconclusive, BAZ2B inh inconclusive, JMJD2A Tudor inh 22.4µM (no result: G9a block)
CN1CCN(C2=CC3=CC(=C(C#N)C#N)CCC3CC2)CC1 (stereo not given)	BAZ2B inh inconclusive, G9a block inconclusive
Cc1cc(C)c(-c2csc(NC(=O)C3=NN(c4ccccc4)C(=O)CC3)n2)c(C)c1	G9a block 28.2µM (no result: CtBP-E1A inh)
